Screening data from PubChem.
TWEAK-Fn14 inh: blocks TWEAK-Fn14 interaction in a reporter cell assay. TWEAK-stimulated Fn14 reporter cells, luciferase luminescence, 8 h. inhibition, % at 10 µM. hit rate 2% among 360,000. AID 1159606; in the data active = inhibition above about 50%
HSF1 inhib: HSF1 inhibition | activity change, negative = inhibition, % at 7.5 µM (by protocol) | hit rate 0.77% among 300,000 | NIH3T3-HGL HSE-luciferase, MG132-induced, luminescence 8 h; hits give low values;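 active = more than half of replicate wells show activity change below -50%, luminescence cut by over half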;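 also: luciferase reports HSF-1 transcriptional activity via heat shock element; 0% = median of DMSO wells and -100% = zero luminescence signal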
HSF-1 act: increases HSF-1 driven luciferase reporter signal; NIH3T3-HGL HSF-1 luciferase reporter, MG132, 8 h; 100% = twice DMSO control signal; activation, % at 9 µM; AID 504408; hit rate 1.7% among 300,000;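 active = mean replicate activation of at least 50% with a set share of replicates each reaching 50%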;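 also: 0% = median of the neutral control wells and 100% = twice that signal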
TROY NFkB inh: TROY signaling inhibition; hit rate 0.98% among 360,000; Q293 LMP1-TROYcd NF-kB luciferase reporter, 4 h; inhibition, % at 10 µM;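 active = compounds whose plate-normalised and pattern-corrected inhibition of the luciferase reporter signal at the single screening dose is 50% or more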
HSP90 inh: HSP90 refolding inhibition in rabbit reticulocyte lysate; luciferase refolding luminescence, 3 h; inhibition, % at 5.6 µM; hit rate 0.91% among 290,000; AID 1789;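 active = inhibition above the screen-wide mean plus 3 SD, computed separately per campaign, cut at about 16% in these data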;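 also: 0% = DMSO wells and 100% = 60 µM geldanamycin wells; inhibitors lower the luminescence because luciferase stays unfolded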
EBV LMP1 NFkB: inhibitors of Epstein-Barr LMP1-induced NF-kappaB reporter. LMP1-induced NF-kappaB luciferase reporter cells, luminescence. inhibition, % at 12.5 µM. hit rate 0.69% among 350,000. AID 504558; in the data active = inhibition above about 41%;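 also: 0% = neutral control wells and 100% = reference inhibitor control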
* = called active by the depositor. The list is not random: actives were taken first. Their share in the collection is about 4.7%.

What do the screens show for `CC1=C(C(=O)N2CCOCC2)CC(CC(=O)NCCCCc2ccccc2)C(=O)N1Cc1ccc(C(C)(C)C)cc1` (stereo not given)?
TWEAK-Fn14 inh: 9.3; TROY NFkB inh: -15.3; EBV LMP1 NFkB: 6.0

What do the screens show for `CCOC(=O)C1=C(CNCc2ccccc2Cl)NC(=O)NC1c1ccc2c(c1)OCO2` (stereo not given)?
TWEAK-Fn14 inh: 79.8*; HSF1 inhib: 11.9; HSF-1 act: 3.0; HSP90 inh: 2.7; EBV LMP1 NFkB: -8.6

How did CCN(CC)S(=O)(=O)c1cccc(NC(=O)Nc2cccc(C(F)(F)F)c2)c1 do in these assays?
TWEAK-Fn14 inh: 78.5*; HSF1 inhib: 6.5; HSF-1 act: 31.3; TROY NFkB inh: 56.4*; HSP90 inh: -2.9; EBV LMP1 NFkB: 46.0*

Results for Cc1ccc(C(=O)COC(=O)c2cnccn2)cc1 ?
TWEAK-Fn14 inh: -10.4; HSF1 inhib: -1.0; HSF-1 act: -2.5; TROY NFkB inh: -34.2; HSP90 inh: -0.9; EBV LMP1 NFkB: -4.6

What do the screens show for `Cc1cccc(Sc2ccc([N+](=O)[O-])cn2)c1`?
TWEAK-Fn14 inh: -11.8; HSF1 inhib: -5.3; HSF-1 act: -6.6; TROY NFkB inh: -11.7; HSP90 inh: -1.6; EBV LMP1 NFkB: -2.0

What do the screens show for `Cc1ccc(Cn2c(O)c(N=NC(=S)Nc3ccccc3F)c3ccccc32)cc1`?
TWEAK-Fn14 inh: 11.5; HSF1 inhib: -21.0; HSF-1 act: -16.7; TROY NFkB inh: 6.0; HSP90 inh: -3.0; EBV LMP1 NFkB: 26.2

Results for Cc1ccc(NC(=S)N=Nc2c(O)n(C)c3ccc(S(=O)(=O)N4CCOCC4)cc23)cc1 ?
TWEAK-Fn14 inh: -5.7; HSF1 inhib: 22.9; HSF-1 act: 58.2*; TROY NFkB inh: -24.6; HSP90 inh: 3.2; EBV LMP1 NFkB: inconclusive

Results for Cc1ccc(S(=O)(=O)N2CCOCC2)cc1NC(=O)CN1CCN(c2ccc(O)cc2)CC1 ?
TWEAK-Fn14 inh: 78.4*; HSF1 inhib: 2.3; HSF-1 act: -2.2; TROY NFkB inh: 49.2; HSP90 inh: 1.2; EBV LMP1 NFkB: 4.6

Results for CCOc1ccc(NC(=O)c2ccc(CC)s2)c([N+](=O)[O-])c1 ?
TWEAK-Fn14 inh: -18.8; HSF1 inhib: 18.9; HSF-1 act: 30.2; TROY NFkB inh: -90.8; HSP90 inh: 0.8; EBV LMP1 NFkB: -11.2

How did Cc1cccc(NC(=O)c2ccc(N3CCCCC3)c([N+](=O)[O-])c2)n1 do in these assays?
TWEAK-Fn14 inh: 7.3; HSF1 inhib: 31.6; HSF-1 act: 62.2*; TROY NFkB inh: -19.7; HSP90 inh: 4.4; EBV LMP1 NFkB: -31.5

How did NC(=S)NN=C1c2cc(OCCN3CCOCC3)ccc2-c2ccc(OCCN3CCOCC3)cc21 do in these assays?
TWEAK-Fn14 inh: 6.5; HSF1 inhib: 1.3; HSF-1 act: 14.8; TROY NFkB inh: 75.1*; HSP90 inh: -1.8; EBV LMP1 NFkB: -5.4

Results for CSc1ncccc1C(=O)OCC(=O)c1cc(C)n(CC2CCCO2)c1C (stereo not given) ?
TWEAK-Fn14 inh: 75.6*; HSF1 inhib: -52.0*; HSF-1 act: -58.1; TROY NFkB inh: 61.8*; HSP90 inh: 4.0; EBV LMP1 NFkB: -12.6

What do the screens show for `CCc1ccc(CNC(=O)c2cc3c(C)nc4ccccc4c3o2)cc1`?
TWEAK-Fn14 inh: 58.3*; HSF1 inhib: 0.5; HSF-1 act: -3.9; TROY NFkB inh: 45.4; HSP90 inh: 1.0; EBV LMP1 NFkB: 21.1

How did CCc1nc2ccc(C(=O)N3CCN(S(=O)(=O)CC)CC3)cn2c1N(CC)Cc1cccc(Br)c1 do in these assays?
TWEAK-Fn14 inh: 6.0; TROY NFkB inh: -0.7

How did Cc1ccc(NC(=O)CSc2nnc3n2CCCCC3)cc1S(=O)(=O)N1CCOCC1 do in these assays?
TWEAK-Fn14 inh: 4.4; TROY NFkB inh: -0.5; EBV LMP1 NFkB: 4.4

What do the screens show for `Oc1[nH]c2ccc(Br)cc2c1N=NC(=S)Nc1ccc(F)cc1`?
TWEAK-Fn14 inh: 62.9*; HSF1 inhib: -0.4; HSF-1 act: -10.0; TROY NFkB inh: -3.4; HSP90 inh: 0.6; EBV LMP1 NFkB: 13.0

How did COc1cc([C@@H]2c3cc4c(cc3[C@@H](O[C@@H]3O[C@@H]5CO[C@@H](C)O[C@H]5[C@H](O)[C@H]3O)[C@H]3COC(=O)[C@H]23)OCO4)cc(OC)c1O do in these assays?
TWEAK-Fn14 inh: -106.2; HSF1 inhib: 6.5; HSF-1 act: -12.2; TROY NFkB inh: -42.8; EBV LMP1 NFkB: 69.9*

What do the screens show for `S=C(NCC1CCCO1)N1CCN(c2cccc(Cl)c2)CC1` (stereo not given)?
TWEAK-Fn14 inh: -28.5; HSF1 inhib: -2.5; HSF-1 act: 3.4; TROY NFkB inh: -10.7; HSP90 inh: 2.1; EBV LMP1 NFkB: 8.9

What do the screens show for `CCC(C)(C)C1CCc2[nH]nc(C(=O)NC3CCCC3)c2C1` (stereo not given)?
TWEAK-Fn14 inh: -12.8; TROY NFkB inh: -46.8; EBV LMP1 NFkB: 3.6

How did CNS(=O)(=O)c1cccc(C(=O)OCc2csc(-c3ccccc3)n2)c1 do in these assays?
TWEAK-Fn14 inh: 23.8; HSF1 inhib: 33.9; HSF-1 act: 67.5*; TROY NFkB inh: 11.7; HSP90 inh: -0.3; EBV LMP1 NFkB: -3.5

Results for O=C(Nc1ncc(Cc2cccc([N+](=O)[O-])c2)s1)c1ccco1 ?
TWEAK-Fn14 inh: -24.6; HSF1 inhib: 6.4; HSF-1 act: 41.7; TROY NFkB inh: -36.3; HSP90 inh: 1.8; EBV LMP1 NFkB: -16.7

How did COC(=O)Cn1ncc2c(C)n(Cc3ccccc3)c(C)c2c1=O do in these assays?
TWEAK-Fn14 inh: -10.4; HSF1 inhib: -3.5; HSF-1 act: 2.3; TROY NFkB inh: -43.2; HSP90 inh: -1.0; EBV LMP1 NFkB: 68.5*
